The record followed here is the supplement of paper PMC12669032.

Common to all, as to experiment: growth AUC relative to DMSO control (median of replicates) (fraction); higher = more growth (less inhibition), active = hit call of the paper
Holding throughout (conditions): 20 µM; 24 h

The subject of one assay is Akkermansia muciniphila. In a few lines: (§1)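 Area under the growth curve was normalised to the plate median of solvent-only wells, except on the industrial chemical plate, where row and column medians were used. Curves came from gut bacterial monocultures grown anaerobically at 37 °C in mGAM with 20 µM compound (1% DMSO), starting at OD600 0.05 and read at OD600 every hour for 24 h. The minimum OD of each curve was set to 0, and values are medians of three biological replicates grown on separate days.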

The next assay deals with Bacteroides caccae. The procedure, abridged: as §1
The test system of another assay is Bacteroides clarus. The procedure, abridged: as §1
Another assay deals with Bacteroides dorei. The procedure, abridged:
as §1

Another assay has as its system Bacteroides stercoris. In a few lines:
as §1

Assay [1] deals with Bacteroides thetaiotaomicron. The procedure, abridged: as §1
The next assay concerns Bacteroides uniformis. The procedure, abridged: as §1
For assay [2], the system named is Bifidobacterium longum subsp. longum. In a few lines: as §1
The next assay relates to Clostridium difficile. In a few lines:
as §1

Another assay relates to Collinsella aerofaciens. The procedure, abridged:
as §1

Values without a mark were called inactive.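 The calls were made as follows: active = AUC reduced over 20% with Padj below 0.05 in at least 2 of 3 replicates; inactive = otherwise.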

As for `CC(C)N(C(=O)COc1nnc(C(F)(F)F)s1)c1ccc(F)cc1`, the “growth AUC” value was 0.411 (active) with Akkermansia muciniphila; 1.05 in the assay on Bacteroides caccae; 1.02 in the assay on Bacteroides clarus; 0.996 in the assay with Bacteroides dorei; 0.973 in the assay with Bacteroides stercoris; 0.952 in [1]. Besides, the “growth AUC” value is 0.907 with Bacteroides uniformis, 1.03 in [2], 0.955 with Clostridium difficile and 1.01 with Collinsella aerofaciens.

Take `CC1(C)C(/C=C(\Cl)c2ccc(Cl)cc2)C1C(=O)OC(C#N)c1ccc(F)c(Oc2ccccc2)c1` (stereo not given): the “growth AUC” value in the assay on Akkermansia muciniphila was 0.965; with Bacteroides caccae it was 0.993; in the assay with Bacteroides clarus, 0.985; in the assay on Bacteroides dorei, 1.04; in the assay with Bacteroides stercoris, 1; in [1], 1. The “growth AUC” value in the assay on Bacteroides uniformis is 0.99; in [2], 0.94; in the assay on Clostridium difficile, 1.09; in the assay with Collinsella aerofaciens, 1.04.

As for `COP(=O)(NC(C)=O)SC` (stereo not given), the “growth AUC” value with Akkermansia muciniphila was 0.941; in the assay on Bacteroides caccae it was 1.01; in the assay with Bacteroides clarus, 0.993; in the assay with Bacteroides dorei it was 0.992; with Bacteroides stercoris, 1.02; in [1], 0.978. The “growth AUC” value is 0.979 with Bacteroides uniformis, 0.96 in [2], 1.01 in the assay with Clostridium difficile and 1.04 in the assay with Collinsella aerofaciens.

In the case of `CCSCc1ccccc1OC(=O)NC`, the “growth AUC” value in the assay on Akkermansia muciniphila is 0.874; in the assay with Bacteroides caccae, 1.01; in the assay on Bacteroides clarus, 0.972; with Bacteroides dorei, 0.995; with Bacteroides stercoris it was 0.992; in [1] it was 0.967. The “growth AUC” value in the assay on Bacteroides uniformis was 0.973; in assay [2], 0.967; with Clostridium difficile, 0.972; with Collinsella aerofaciens it was 1.

Turning to `COC(C)(C)CCCC(C)C/C=C/C(C)=C/C(=O)OC(C)C` (stereo not given), the “growth AUC” value in the assay on Akkermansia muciniphila was 0.867; with Bacteroides caccae, 1; in the assay with Bacteroides clarus it was 0.989; with Bacteroides dorei, 0.996; with Bacteroides stercoris it was 1.03; in assay [1], 0.981. The “growth AUC” value is 0.963 with Bacteroides uniformis, 0.987 in assay [2], 1.02 in the assay on Clostridium difficile and 1.04 in the assay with Collinsella aerofaciens.

For `Oc1cccc2cccnc12`, the “growth AUC” value with Akkermansia muciniphila is 0.981; with Bacteroides caccae, 0.994; with Bacteroides clarus, 1.01; with Bacteroides dorei, 0.993; with Bacteroides stercoris it was 1.12; in [1], 0.984. Also, the “growth AUC” value with Bacteroides uniformis was 0.988; in assay [2] it was 1.14; in the assay with Clostridium difficile, 0.959; in the assay with Collinsella aerofaciens, 0.963.
